Measurements as given in the supplement of paper PMC4166925.
± gives the standard deviation of the averaged measurements. In all, about 33,000 sequences were measured (“E-score (dimensionless, -0.5 to 0.5)”: median about -0.046, highest 2% from about 0.36 on). What follows is part of a selection rich in the highest values, with near analogues and random picks from the rest.

tested on: T1, SpTbr T-box DNA-binding domain (GST fusion); assay: PBM E-score of 8-mer (E-score (dimensionless, -0.5 to 0.5)); Tbr is Tbrain of the sea star Patiria miniata (Pm) or the sea urchin Strongylocentrotus purpuratus (Sp); higher = stronger binding preference; details: the construct has about 5 more residues each side
T1 sequence: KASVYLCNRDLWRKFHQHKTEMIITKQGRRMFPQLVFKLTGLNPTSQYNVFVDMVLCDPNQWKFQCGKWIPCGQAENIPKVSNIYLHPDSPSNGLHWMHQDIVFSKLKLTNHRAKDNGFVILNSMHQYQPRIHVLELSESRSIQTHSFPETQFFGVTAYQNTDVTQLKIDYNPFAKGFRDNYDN
Procedure, shortened: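 Using the Universal PBM Analysis Suite, every ungapped 8-mer received an enrichment E-score averaged over duplicate arrays. Probe intensities came from double-stranded Universal Agilent oligonucleotide arrays incubated with 200 nM GST-fused Tbr T-box DNA-binding domain in PBS (pH 7.5). That protein was expressed in BL21 E. coli at 20 °C and purified by glutathione affinity chromatography.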

| Sequence | PBM E-score of 8-mer |
| --- | --- |
| ACGCGCCG | 0.227 ± 0.11 |
| ACGTGTGA | 0.4797 ± 0.0017 |
| CAAGGTGA | 0.392 ± 0.0089 |
| CACACGTA | 0.356 ± 0.0042 |
| ACACGTCA | 0.319 ± 0.017 |
| GAGGTGCA | 0.338 ± 0.032 |
| CCGTACAA | -0.197 ± 0.0048 |
| CACAAACC | -0.19 ± 0.028 |
| AACACCAA | 0.356 ± 0.012 |
| CGTAGCCA | -0.196 ± 0.073 |
| CGTAGTGC | -0.0779 ± 0.017 |
| CTTTCTAA | -0.187 ± 0.023 |
| ATCGACAA | 0.213 ± 0.0072 |
| CCCGCACC | 0.311 ± 0.036 |
| ATTCAAAT | -0.0886 ± 0.04 |
| AGTCACAG | 0.0674 ± 0.028 |
| GCAGGTGA | 0.414 ± 0.011 |
| CACTCACA | 0.377 ± 0.017 |
| AAACTATG | -0.131 ± 0.049 |
| GCCTGTGA | 0.187 ± 0.0033 |
| CGAGTTAA | 0.193 ± 0.008 |
| CTAGTTTC | -0.105 ± 0.053 |

| Sequence | PBM E-score of 8-mer |
| --- | --- |
| CCCCTCCG | 0.119 ± 0.066 |
| AAGCGGTG | -0.1161 ± 0.00078 |
| GAGTGCCA | 0.20475 ± 0.00018 |
| AATTCACA | 0.297 ± 0.035 |
| AAGGTGAA | 0.187 ± 0.0077 |
| CGCCCAGA | 0.0494 ± 0.0041 |
| AGTTAGAT | -0.191 ± 0.0088 |
| CGTGCGAC | 0.238 ± 0.029 |
| AGTTCACC | -0.00201 ± 0.066 |
| CAAGTGTG | 0.453 ± 0.0056 |
| ACGTGTTA | 0.431 ± 0.015 |
| CCGTGTGA | 0.381 ± 0.017 |
| ACCGTCAT | 0.0989 ± 0.0085 |
| AGTAGAAT | -0.219 ± 0.017 |
| CTACGCAC | 0.0937 ± 0.02 |
| ATTCGCTA | 0.208 ± 0.024 |
| AAGTGGGA | 0.238 ± 0.037 |
| CGCTTTAA | -0.169 ± 0.035 |
| ACTCGCGC | 0.298 ± 0.038 |
| CACTTGCA | 0.336 ± 0.012 |
| AGAGTGAT | 0.231 ± 0.039 |
| CGGAGCCA | -0.164 ± 0.067 |

| Sequence | PBM E-score of 8-mer |
| --- | --- |
| AACCTTAC | 0.0738 ± 0.012 |
| TCGCGAAA | 0.403 ± 0.026 |
| CGTGACAC | 0.38 ± 0.015 |
| ACCCTCGG | -0.124 ± 0.045 |
| ACCCCCCT | -0.162 ± 0.03 |
| CGACACCA | 0.387 ± 0.014 |
| CAAGGTAA | -0.0662 ± 0.017 |
| AGTGCGAG | 0.408 ± 0.022 |
| ATGATGAA | -0.154 ± 0.044 |
| GCAACACA | 0.267 ± 0.014 |
| ATGAGAAC | -0.0381 ± 0.053 |
| GCGTGACC | 0.369 ± 0.004 |
| TACGACCA | -0.249 ± 0.12 |
| AATGTCAT | -0.162 ± 0.031 |
| ACGTGCCG | 0.199 ± 0.058 |
| ACAAGTGA | 0.243 ± 0.07 |
| GTCGCAGA | -0.0708 ± 0.1 |
| CGGTGGGA | 0.00775 ± 0.037 |
| CGTCACAA | 0.244 ± 0.0062 |
| ATCCAATG | -0.108 ± 0.019 |
| TCCGCGAA | 0.2876 ± 0.00083 |
| CGGTAGCA | 0.276 ± 0.031 |

| Sequence | PBM E-score of 8-mer |
| --- | --- |
| AACCTCGA | -0.0446 ± 0.051 |
| ATGACACA | 0.327 ± 0.033 |
| CTACCGAG | -0.07 ± 0.013 |
| CAGGTGTC | 0.4679 ± 0.0019 |
| AATAGCAT | -0.0159 ± 0.004 |
| ACTCACAC | 0.469 ± 0.0082 |
| AGGTAGCA | 0.0725 ± 0.016 |
| ATCGCACA | 0.366 ± 0.0063 |
| AAGGGTAA | -0.088 ± 0.0016 |
| AGCATCTG | -0.116 ± 0.028 |
| TAGACAGA | -0.0941 ± 0.02 |
| CGTGAACA | 0.3774 ± 0.003 |
| ATCGCGCG | 0.337 ± 0.004 |
| AGGAGTAT | -0.223 ± 0.0026 |
| GACCTCCC | -0.159 ± 0.12 |
| ATCTATGC | -0.197 ± 0.03 |
| GAACGAGC | -0.187 ± 0.063 |
| ACACTTCG | 0.409 ± 0.0085 |
| AACTGTGG | 0.128 ± 0.0018 |
| CCACTTCG | 0.193 ± 0.017 |
| ACACGTGG | 0.299 ± 0.02 |
| ATGCTAAC | 0.0372 ± 0.018 |

| Sequence | PBM E-score of 8-mer |
| --- | --- |
| GCGCTACC | 0.295 ± 0.0067 |
| AGTGTCAG | 0.371 ± 0.0097 |
| AGACCTCA | 0.1 ± 0.022 |
| TGCGAAAA | 0.383 ± 0.038 |
| ATAACCAC | -0.138 ± 0.015 |
| CCGTTAAC | 0.228 ± 0.007 |
| CTAATAGC | 0.0334 ± 0.069 |
| AGTGGCAG | 0.171 ± 0.033 |
| TCAATCGA | -0.0374 ± 0.037 |
| CAGTGTGA | 0.393 ± 0.0076 |
| AACCTAGG | -0.0376 ± 0.091 |
| ACACCGGT | 0.246 ± 0.055 |
| CAGTGTGC | 0.106 ± 0.0063 |
| ACTGGACC | -0.203 ± 0.069 |
| GACCTTTA | -0.242 ± 0.0044 |
| AATGAGGA | -0.334 ± 0.058 |
| AGTTCGCA | 0.3728 ± 0.00053 |
| ATAGATGA | -0.0521 ± 0.016 |
| GCTAACAC | 0.417 ± 0.0044 |
| CTTGACAC | 0.436 ± 0.0093 |
| CTTTGACA | 0.174 ± 0.035 |
| ACTCTTTG | 0.221 ± 0.066 |
